Reference: PubChem BioAssay AID1159606 (Sanford-Burnham Center for Chemical Genomics, 2016)
The whole screen tested about 360,000 compounds, of which about 7,300 (2%) were called active. The full list was thinned out, with actives kept by preference. Unmarked numbers belong to inactive results. No stated cut-off is given here; in the data, active means inhibition above about 50%; inactive means the rest.

Test: inhibitors of TWEAK-Fn14 signaling, primary screen, luciferase reporter cells, uHTS (AID 1159606)
Conditions: TWEAK-stimulated Fn14 reporter cells, luciferase luminescence, 8 h; at 10 µM; hits give high values

SMILES | inhibition
Cc1ccc(CN2CCCOCCS2(=O)=O)cc1 | -9.75%
CCc1ccc2c(c1)NC(=O)C2(C)Cc1ccc(OC(F)(F)F)cc1 (stereo unspecified) | 8.25%
COCCCNc1nc2ccccc2nc1NS(=O)(=O)c1ccc(F)cc1 | 19.1%
CCN1CCN(c2sc(S(C)(=O)=O)nc2S(=O)(=O)c2ccc(Cl)cc2)CC1 | 31.6%
CCCCCCCCN1C(=O)[C@H](CC(=O)NCc2cccc3ccccc23)C[C@@]2(C(=O)OC)CCCCC=C12 | -1.79%
N/C(=N\OC(=O)Cc1ccc([N+](=O)[O-])cc1)c1ccccn1 | 69.1% (active)
COC(=O)c1ccc2c(c1)S(=O)(=O)NC2C (stereo unspecified) | -6.18%
Cc1ccc([C@H]2C[C@H](O)[C@@H](n3cc(COC(=O)c4ccccc4)nn3)CN2C(=O)C2CCCCC2)cc1 | 21%
CCc1nc2ccc(C(=O)Nc3cc(-c4ccccc4)ccc3OC)cn2c1N(CC)CC(=O)N(C)C | 9.07%
Cc1ccc(C)c(N2CCN(C(=O)CCCCn3c(=O)[nH]c4ccccc4c3=O)CC2)c1 | 50.3% (active)
COc1ccc(COC(=O)c2n[nH]c3ccccc23)cc1F | -8.86%
CC(C)[C@@H]1NC(=O)c2cc([N+](=O)[O-])cc(I)c2NCCC[C@@H](C(=O)NC(CC(=O)O)C(N)=O)NC(=O)[C@H](CO)NC1=O (stereo partly specified) | -9.29%
CC1CC(=S)Nc2ccccc2N1Cc1ccccc1 (stereo unspecified) | 13.5%
CCOC(=O)c1c(-c2ccccc2)oc2cc(Br)c(O)c(C=O)c12 | 97.5% (active)
CCSc1nc(=S)n(CC)c(C)c1C(C)=O | -1.72%
C[C@H]1CN([C@@H](C)CO)C(=O)CCCn2cc(nn2)CO[C@@H]1CN(C)S(=O)(=O)c1ccc(-n2cccn2)cc1 | -16.6%
CCOC1CCCCC1NS(=O)(=O)c1ccc(Cl)cc1 (stereo unspecified) | 23.1%
Clc1ccc(COn2c(-c3ccc(Cl)cc3Cl)nc3ncccc32)cc1 | 11.7%
C[C@@H]1C[C@@H]2O[C@H]2/C=C\C=C\C(=O)Cc2c(Cl)c(O)cc(O)c2C(=O)O1 | 90.7% (active)
O=C(COC(=O)C1CCCO1)Nc1nc(-c2ccc(F)cc2)cs1 (stereo unspecified) | -21.9%
O=C(Nc1nnc(-c2ccc(F)cc2)s1)c1c(F)cccc1Cl | 5.11%
NS(=O)(=O)c1cc(C(=O)NCCOc2ccccc2)c(Cl)cc1Cl | 3.06%
CCC(Sc1nncn1C)C(=O)Nc1nnc(-c2ccc(Cl)cc2)s1 (stereo unspecified) | 2.15%

SMILES | inhibition
Cc1ccc(C(=O)O/N=C(\N)c2ccccn2)cc1Cl | 92.3% (active)
S=C(NCc1ccco1)Nc1ccc2c(c1)OCCO2 | 2.21%
COC(=O)c1ccccc1SC1CC(=O)N(c2cccc(C)c2)C1=O (stereo unspecified) | -5.63%
COC(=O)CSc1ncnc2c1cnn2-c1ccc(C)cc1C | -11.2%
C[C@H](CO)N1C[C@H](C)[C@@H](CN(C)Cc2ccc3c(c2)OCO3)OCc2cnnn2CCCC1=O | -16.3%
c1ccc(CN2CCC(N=C3NN=C(c4ccc5c(c4)OCCO5)CS3)CC2)cc1 | 57.6% (active)
O=C(CSc1cccc[n+]1[O-])c1ccc(-c2ccccc2)cc1 | 2.59%
Cc1ccsc1C(=O)OCC(=O)c1cc(C)n(CC2CCCO2)c1C (stereo unspecified) | 103% (active)
O=C(COc1ccccc1)N1CCN=C1SCc1cccc(F)c1 | -2.31%
CC(C)(C)c1ccc(C(=O)NCC(=O)OCN2C(=O)c3ccccc3C2=O)cc1 | -8.88%
O=C(CCC(=O)N1CCN(S(=O)(=O)c2ccc(Cl)cc2)CC1)NCc1cccc(C(F)(F)F)c1 | 57.4% (active)
CN(C)NC(=O)c1csnc1-c1c(Cl)cccc1Cl | 4.17%
Cc1noc(C)c1S(=O)(=O)N(CC(=O)Nc1ccc2c(c1)OCCO2)c1ccc(C(C)C)cc1 | 35.5%
CCCOc1ccc(F)cc1-c1cc(C(=O)NCc2ccc(F)cc2)[nH]n1 | 24.1%
CCCCC[C@H](C)N1C[C@@H](COCc2ccccc2)Oc2cc(N3CCC[C@@H]3CO)ccc2S1(=O)=O | 9.1%
CCCNC(=O)c1cc2c(c(-c3cccc(-c4ccc(C#N)cc4)c3)n1)[C@@H](CCO)N(C(=O)CC)C2 | -20.1%
CCc1ccc(-c2nc(SCC(=O)NC3CCCC3)n[nH]2)cc1 | 66.6% (active)
COc1ccc(NC(=O)CCCC(=O)c2ccccc2)cc1 | -22.6%
CC(=O)Cn1cnc2c(cnn2-c2ccccc2)c1=O | 4.23%
CC(=O)c1c(C)[nH]c(C(=O)OCC(=O)Nc2sc3c(c2C#N)CCCC3)c1C | 64.3% (active)
CCOc1ccc(CCN2C(=O)C(=O)N([C@@H](CC(C)C)CN3CCC[C@H]3CN3C(=O)C(=O)NC[C@@H]3Cc3ccccc3)C[C@@H]2CC(C)C)cc1 | 18.1%
CC1Cc2[nH][nH]c(=O)c2C(C2CCCC2)O1 (stereo unspecified) | -6.62%
Cc1noc(C)c1-c1nc(CSc2ccc(Cl)cc2)no1 | -29%

SMILES | inhibition
COc1cc(C(F)(F)F)nc2c(Br)c(C(C)(C)C)nn12 | 15.2%
COc1ccc(/C=N/Nc2ccccc2C(=O)O)cc1 | 57% (active)
CC1(C(=O)NS(=O)(=O)c2ccc(C#N)cc2)CCN1C(=O)CC1CCCC1 (stereo unspecified) | 1.67%
O=C1C(Sc2cccc(F)c2)=C[C@@]2(O)CC[C@@H](O)[C@]1(Sc1cccc(F)c1)[C@H]2O | 31.5%
Cc1nn(-c2ccccc2)c(C)c1NC(=O)COC(=O)c1cc(Cl)ccc1O | 1.71%
Cc1ccc(NC(=O)COC(=O)CN2CCSC2=O)cc1F | 1.95%
O=C(OCC(=O)N1CCOCC1)c1ccc(N2CCOCC2)c([N+](=O)[O-])c1 | -16.3%
Cc1ccc(F)cc1S(=O)(=O)Nc1cccc(C(=O)N2CCCC(C(N)=O)C2)c1 (stereo unspecified) | -7.05%
O=c1[nH][nH]c2c1[C@H](c1ccc(Cl)cc1)O[C@H](CCc1ccccc1)C2 | 9.82%
COc1ccccc1C(=O)NCCn1cc(SCC(=O)NCc2ccco2)c2ccccc21 | 8.15%
COc1ccc(NC(=S)NC2CCS(=O)(=O)C2)cc1 (stereo unspecified) | -0.47%
COc1ccc(N(CC(=O)Nc2ccc(C)cc2C)S(=O)(=O)c2ccccc2[N+](=O)[O-])c(OC)c1 | 0.97%
O=C(OC12CC3CC(CC(C3)C1)C2)c1ccc(NCc2cc(O)ccc2O)cc1 | 106% (active)
O=C(COc1ccc(S(=O)(=O)NCCc2ccccc2)cc1)N1CCCC1 | 11.6%
Cc1cccc(CN2CCN(C3CN(Cc4cn(Cc5cc(C)cc(C)c5)nn4)S(=O)(=O)C3)CC2)c1 (stereo unspecified) | 12.5%
COCCNC(=S)N1CCC(NC(=O)C23CC4CC(CC(C4)C2)C3)CC1 | 15.9%
CCOC(=O)c1c(NC(=O)CSc2nccc(=O)[nH]2)sc(C)c1C | -3.68%
CC1CCN(C(=O)c2ccc(S(=O)(=O)Cc3cc(F)ccc3F)c([N+](=O)[O-])c2)CC1 | 83.4% (active)
Cc1cc2c(cc1S(=O)(=O)NCc1ccc(Cl)cc1)OCC(=O)N2 | -8.95%
O=C(CSc1ncnc2scc(-c3ccccc3)c12)NCc1ccc2c(c1)OCO2 | 27.4%
CCCc1ccc(OCCNC(=O)c2ccccc2Br)cc1 | -12.5%
O=C(COC(=O)/C=C/c1ccc(Cl)cc1)NC1CCS(=O)(=O)C1 (stereo unspecified) | -27.7%
Nc1ccccc1SC(C[N+](=O)[O-])c1ccccc1 (stereo unspecified) | 61.3% (active)

SMILES | inhibition
CC1(C(=O)Nc2cccc3cccnc23)CCN1C(=O)CCC1CCCC1 (stereo unspecified) | 8.06%
CCCCCn1nnnc1C1c2ccccc2C(=O)N1Cc1ccco1 (stereo unspecified) | 16.5%
COc1cccc(C(=O)N/N=C(\C)c2cccc(NC(=O)c3ccc(F)cc3)c2)c1OC | -20%
Cc1cccc(N2CCN(C(=O)COCc3cc(-c4ccc5c(c4)OCO5)on3)CC2)c1C | -13.9%
CCCCC(CC)C(=O)Nc1ccc(Cl)cn1 (stereo unspecified) | -8.67%
COc1ccc(-c2c(C)cc3oc(=O)cc(-c4ccccc4)c3c2C)cc1OC | -10.1%
Cc1ccc(N(Cc2cc(=O)[nH]c3ccccc23)C(=O)CCl)cc1 | 52.1% (active)
O=C(Nc1c(Br)cc2c(c1Br)Cc1cc([N+](=O)[O-])ccc1-2)C(Cl)Cl | -30.1%
CN(c1ccccc1)S(=O)(=O)c1cc(C(=O)N2CCN(c3ncccn3)CC2)ccc1Cl | -62.5%
Cc1ccc(S(=O)(=O)N2CCC(=O)N([C@H](COCc3ccccc3)Cc3ccccc3)CC2)cc1 | 1.7%
CCCCC(=O)Nc1c2c(nn1-c1ccc([N+](=O)[O-])cc1)CS(=O)(=O)C2 | -8.65%
CC(=O)c1ccc(S(=O)(=O)N(C)CCCC(=O)N(C)Cc2ccccc2F)cc1 | 13.5%
COc1cccc(NS(=O)(=O)c2ccc3[nH]cc(C(=O)NCCCOC(C)C)c(=O)c3c2)c1 | -0.08%
CC[C@H]1CN2CCc3cc(OC)c(OC)cc3[C@@H]2C[C@@H]1C[C@H]1NCCc2cc(OC)c(OC)cc21 | 98% (active)
COC1=CC(=O)OC(C)(c2ccccc2)C1 (stereo unspecified) | 20.1%
Clc1ccc(-c2cc(-c3ccccn3)on2)c(Cl)c1 | 83.2% (active)
O=C(Nc1cccc(S(=O)(=O)N2CCCCC2)c1)c1cncc(Br)c1 | 20.6%
CCC1CCc2c(sc(NC(C)=O)c2C#N)C1 (stereo unspecified) | -8.64%
CCOCCCNC(=O)C(NC(=O)CNC(=O)c1ccccc1)c1ccc(OC)cc1 (stereo unspecified) | -12.7%
Cc1ccc(-c2cc(=O)[nH]c(NCc3ccccc3)n2)cc1 | 9.23%
FC(F)(F)C1CCCN(c2nsc3ccccc23)C1 (stereo unspecified) | 7.5%
COc1ccc([C@H]2[C@H](C(C)=O)N3N=Cc4ccccc4C3C23C(=O)OC(C)(C)OC3=O)cc1 (stereo partly specified) | 10.5%
